The structures appear in SMILES notation. Compounds without any hit were thinned out: in the full panel of roughly 79,000, 15% have a hit. Active and inactive are the calls of the source. Rule as the data show it: active = growth inhibition above about 70%; inactive = the rest.

The first assay can be described thus: NCI Yeast Anticancer Drug Screen. Data for the bub3 strain (AID 167). To be noted: S. cerevisiae bub3 mutant strain, at 50.0 µM, active compounds read high. The method, boiled down: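 Inhibition values come from growth of compound-treated mutant yeast normalised to vehicle-treated controls.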
Turning to `NCc1ccc(C(=O)O)cc1`, the growth inhibition is -13% (inactive).
On the same count and under the same terms, next, `O=C1NC(c2ccccc2Cl)Nc2ccccc21` (stereo not given): 5.45% (inactive); `O=C1c2ccccc2Cc2ccccc21`: 16.4% (inactive); `CN1CCC(c2ccccc2)(c2ccccc2)OC1`: 9.95% (inactive).
With `O=[N+]([O-])c1cccc(C2=NOC3CCCC23)c1` (stereo not given), the growth inhibition is -8.3% (inactive).
Regarding `C[Si](C)(C)C#CCOC=C1CC1`, the growth inhibition is -11.7% (inactive).
For the compound `N/C=N/O`, the growth inhibition was 18.8% (inactive).
Still for that read-out and setting: next, `O=[N+]([O-])c1ccc(OCCO)c([N+](=O)[O-])c1`: -0.15% (inactive); `CC(C)(C)C1CCC2c3c([nH]c4ccccc34)C3C(=O)N(c4ccc(Br)cc4)C(=O)C3C2C1` (stereo not given): 13.8% (inactive); `CCOC(=O)C(CCC(C)(C)SCc1ccccc1)(NC(C)=O)C(=O)OCC`: 2.15% (inactive).
Regarding `CCC1CCN(CC)CC1`, the growth inhibition was -19.6% (inactive).
Turning to `Cc1cc(C(=O)O)c(C(=O)O)c(=O)[nH]1`, the growth inhibition was -1.05% (inactive).
As for `CC(=O)/C(=C\c1ccc([N+](=O)[O-])o1)C(=O)CCN(C)C`, the growth inhibition was 39.5% (inactive).
Turning to `C(=C1/NC(c2ccccc2)=Nc2ccccc21)/c1ccccc1`, the growth inhibition is 4.85% (inactive).
As to `COc1ccc2ccccc2c1C1NC(=O)c2ccccc2N1` (stereo not given), the growth inhibition is 12.5% (inactive).
Take `NCCNCCCCCCNC(=O)c1cccc2cc3ccccc3nc12`: the growth inhibition is -14% (inactive).
Consider `c1ccc(-c2ccc3ncccc3c2)cc1`, for which the growth inhibition is -0.4% (inactive).
Turning to `CCOC(=O)Oc1ccc(C(CNC(C)C)OC(=O)OCC)cc1OC(=O)OCC` (stereo not given), the growth inhibition is 4.45% (inactive).
As for `S=C1Cc2c([nH]c3ccccc23)-c2ccccc2N1`, the growth inhibition was 23.2% (inactive).
Same read-out and setting: next, `Cc1nc(N)c(N2CCN(S(=O)(=O)N(Cc3ccccc3)Cc3ccccc3)CC2)c(=O)[nH]1`: 14.9% (inactive); `CC(Br)C1=CC(c2ccccc2)(c2ccccc2)c2ccccc21` (stereo not given): 97.3% (active).
Consider `COC(=O)c1ccc(N(C)CCC(=O)COC(C)=O)cc1`, for which the growth inhibition is 7.6% (inactive).

A short description of another assay: NCI Yeast Anticancer Drug Screen. Data for the mlh1 rad18 strain (AID 175). To be noted: S. cerevisiae mlh1 rad18 strain growth inhibition; at 50.0 µM; active compounds read high. The essentials:
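Yeast w/ defined DNA-repair lesions; compound exposure; growth vs vehicle controls → % inhibition.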
Consider `CC(C)CCOC(=S)S`, for which the growth inhibition was -38.4% (inactive).
For the compound `CCCCCCNC(=O)CCC(NC(=O)c1ccc(N(C)Cc2cnc3nc(N)nc(N)c3n2)cc1)C(=O)NCCCCCC` (stereo not given), the growth inhibition was 28.2% (inactive).
`N#C/C(N)=C(\C#N)N=CNc1ccc(N)cc1`: the growth inhibition is -10.9% (inactive).
Regarding `ClC1CC2CCC1C2Br` (stereo not given) (tested in a mixture with another compound), the growth inhibition is -17.1% (inactive).
Regarding `NC(CS)C(=O)NCCNCCNc1ccc(NCCNCCNC(=O)C(N)CS)c2c1C(=O)c1c(O)ccc(O)c1C2=O` (stereo not given), the growth inhibition is -12.7% (inactive).
Consider `Nc1c(I)cc(C(=O)O)c(O)c1I`, for which the growth inhibition was -9.15% (inactive).
Take `O=c1[nH]cnc2c1ncn2CCCc1ccccc1`: the growth inhibition is -17.1% (inactive).
Still for that read-out and setting: next, `CC(=O)NNC(=S)/N=C/c1c(C)[nH]n(-c2ccccc2)c1=O`: 17.6% (inactive); `CCC(CO)c1ccccc1` (stereo not given): -12.1% (inactive); `CN=NNc1ccccc1`: -6.4% (inactive).
Still for that read-out and setting: to `CC(C)(CCCOc1ccccc1)/C(=N/O)c1ccccc1` belongs -14.5% (inactive); to `COC(=O)/C(C#N)=C/c1cccnc1`, -15.7% (inactive).
Turning to `CN(Cc1nc2c(N)nc(N)nc2nc1N)c1ccc(C(=O)NC(CCC(=O)O)C(=O)O)cc1` (stereo not given), the growth inhibition was -26.1% (inactive).
For the compound `CCN(CC)C(=O)Nc1cccc(O)c1`, the growth inhibition was 5.65% (inactive).
Take `O=C(NCCN1CCCC1)Nc1ccccc1`: the growth inhibition was 8.45% (inactive).
Take `CC(O)CN1CCOCC1` (stereo not given): the growth inhibition is 3.55% (inactive).
`COc1ccc(NC(=O)CC(=O)N2N=C(N(c3ccccc3)c3ccccc3)CC2c2ccccc2)cc1` (stereo not given): the growth inhibition was -29.8% (inactive).
Regarding `CSc1cc(/C=C/c2ccccc2)ccc1[N+](=O)[O-]`, the growth inhibition was 4.45% (inactive).
Still for that read-out and setting: to `NCc1ccc(C(=O)O)cc1` belongs -14.6% (inactive); to `O=C1NC(c2ccccc2Cl)Nc2ccccc21` (stereo not given), -27.1% (inactive).
Consider `O=C1c2ccccc2Cc2ccccc21`, for which the growth inhibition is 7.55% (inactive).
With `CN1CCC(c2ccccc2)(c2ccccc2)OC1`, the growth inhibition was 5.15% (inactive).
Consider `O=[N+]([O-])c1cccc(C2=NOC3CCCC23)c1` (stereo not given), for which the growth inhibition is 16.9% (inactive).
Turning to `C[Si](C)(C)C#CCOC=C1CC1`, the growth inhibition was -34.5% (inactive).
Take `N/C=N/O`: the growth inhibition was 22.7% (inactive).
As for `O=[N+]([O-])c1ccc(OCCO)c([N+](=O)[O-])c1`, the growth inhibition is 10% (inactive).
On to `CC(C)(C)C1CCC2c3c([nH]c4ccccc34)C3C(=O)N(c4ccc(Br)cc4)C(=O)C3C2C1` (stereo not given), for which the growth inhibition is 6.15% (inactive).
Same read-out and setting: next, `CCOC(=O)C(CCC(C)(C)SCc1ccccc1)(NC(C)=O)C(=O)OCC`: 5.6% (inactive).

For the origin of these results see PubChem BioAssay (NCI).
